Screening data (PubChem)
PolyA inh: polyadenylation inhibitors in yeast reporter cells, primary screen, luminescence, S. cerevisiae. AID 1875, 2009. S. cerevisiae SKY197-pL101 polyadenylation reporter, beta-gal luminescence; efflux-impaired pdr1/pdr3 knockout yeast; score 100 = 6 SD above DMSO. activity score, % at 12 µM. 300,000 compounds, 0.02% hits;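 active = lowest replicate activity score at least 50, where 100 means six control SD above control mean; inconclusive = lowest score under 50 but half or more replicates reach 50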;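 note: yeast exposed to compound for 9 h at 30 °C; higher score means more reporter readthrough which indicates perturbed polyadenylation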
M18AAP inhibitor: PfM18AAP inhibitors, malaria aminopeptidase, primary screen, biochemical, QFRET, recombinant enzyme | H-Glu-NHMec fluorogenic cleavage | inhibition, % at 7.35 µM | 290,000 compounds, 1.2% hits;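 active = inhibition above the campaign mean inhibition over all tested compounds plus 3 SD, cut at about 28% in these data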;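 note: 0% = plate median of test compound wells and 100% = 2 mM ZnCl2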
IDE cell inh: human IDE inhibitors in live cells, primary screen, fluorescence polarization, HEK cells, FAbetaB substrate. FAbetaB cleavage. Insulin-degrading enzyme (Homo sapiens), P14735. 320,000 compounds, 0.41% hits. AID 434962, 2010. inhibition, % at 5.59 µM;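 active = percent inhibition above the average of all tested compounds plus 3 SD, set per screening campaign, cut at about 16% in these data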;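 note: IDE supplied by intact live HEK cells; FP after avidin binding of uncleaved biotin substrate so inhibition keeps polarization high; 0% = DMSO wells and 100% = 60 µM reference IDE inhibitor Ii1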
Target sequence (P14735 whole entry, looked up): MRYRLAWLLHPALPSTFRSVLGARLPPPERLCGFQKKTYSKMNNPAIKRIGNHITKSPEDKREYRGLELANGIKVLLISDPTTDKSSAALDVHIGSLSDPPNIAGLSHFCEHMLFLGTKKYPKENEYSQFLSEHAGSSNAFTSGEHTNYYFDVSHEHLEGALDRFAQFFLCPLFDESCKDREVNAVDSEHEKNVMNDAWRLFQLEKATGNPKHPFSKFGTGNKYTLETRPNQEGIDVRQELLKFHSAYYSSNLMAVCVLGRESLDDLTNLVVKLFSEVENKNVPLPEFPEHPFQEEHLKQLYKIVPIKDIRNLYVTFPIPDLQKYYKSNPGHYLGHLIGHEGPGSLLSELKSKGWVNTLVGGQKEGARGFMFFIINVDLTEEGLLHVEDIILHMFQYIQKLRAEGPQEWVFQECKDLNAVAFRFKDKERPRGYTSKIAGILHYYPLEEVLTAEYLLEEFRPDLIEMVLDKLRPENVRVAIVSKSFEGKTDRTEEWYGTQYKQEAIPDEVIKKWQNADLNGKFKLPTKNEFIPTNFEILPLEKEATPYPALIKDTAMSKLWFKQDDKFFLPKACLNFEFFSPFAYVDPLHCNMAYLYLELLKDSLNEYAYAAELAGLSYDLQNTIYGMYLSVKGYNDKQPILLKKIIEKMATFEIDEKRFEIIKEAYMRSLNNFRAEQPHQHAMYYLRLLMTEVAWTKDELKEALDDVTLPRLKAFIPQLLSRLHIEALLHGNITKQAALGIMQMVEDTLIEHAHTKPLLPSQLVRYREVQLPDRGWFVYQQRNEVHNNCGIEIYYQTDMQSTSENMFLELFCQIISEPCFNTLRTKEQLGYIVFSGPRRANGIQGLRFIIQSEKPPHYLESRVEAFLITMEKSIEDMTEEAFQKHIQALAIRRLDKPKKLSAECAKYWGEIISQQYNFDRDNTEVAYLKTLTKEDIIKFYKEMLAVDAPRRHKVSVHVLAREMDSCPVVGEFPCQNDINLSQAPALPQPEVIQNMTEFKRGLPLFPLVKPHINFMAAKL
CaV13 FRET inh: Disruptors of the CACNA1D IQ motif to Ca2+-dependent inactivation inhibitor domain association, primary screening, Förster resonance energy transfer in intact living …; 340,000 compounds, 0.098% hits; HEK cells, CFP/YFP FRET ICDI-IQ, plate reader, 10 min; percent FRET-ratio fall versus neutral wells; inhibition, % at 12.3 µM;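 active = mean replicate inhibition of at least 30% and at least 1% of replicates passing that level; inconclusive = only one of the two criteria is met; inactive = neither criterion is met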;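 note: 0% = median of the neutral control wells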
IDE cell activ: human IDE activators in live cells, primary screen, fluorescence polarization, HEK cells, FAbeta-B substrate; activation, % at 5.96 µM; 340,000 compounds, 0.073% hits; FAbeta-B cleavage; 0% vehicle, 100% cell-free pure enzyme wells; AID 493087, 2011;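 active = activation above the mean of all tested compounds plus 3 SD, set per screening campaign, cut at about 17% in these data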
ALR H2O2 inh: inhibitors of human ALR sulfhydryl oxidase, primary screen, biochemical, H2O2 detection, HRP-luminol luminescence, single point | AID 485317, 2010 | inhibition, % (no concentration beside the values) | FAD-linked sulfhydryl oxidase ALR (Homo sapiens), P55789 | purified ALR, DTT oxidation | 290,000 compounds, 3.8% hits;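 active = mean replicate inhibition above about 79%, with every replicate also reaching it, limit read from the data; inconclusive = only one of the two criteria met; inactive = mean below limit and not every replicate reaching it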
Numbers without * were called inactive; ? = inconclusive; / = no result given. Hits are enriched below; roughly 4.1% of the tested compounds scored in any of these assays.

SMILES	PolyA inh	M18AAP inhibitor	IDE cell inh	CaV13 FRET inh	IDE cell activ	ALR H2O2 inh
Cc1ccc(NC(=O)CSCc2ccc(F)cc2)cc1	-1.9	5.5	4.4	-3.1	1.2	92.6*
CN(C)C(CNC(=O)CN1C(=O)NC2(CCc3ccccc32)C1=O)c1ccco1 (centres undefined)	-12.2	-2.7	1.6	-4.8	3.0	99.6*
CCN(CCCNC(=O)CN(C)S(=O)(=O)c1ccc2c(c1)CCC(=O)N2)c1cccc(C)c1	9.0	7.5	-0.8	-5.4	0.8	96.1*
C=CCOc1ccccc1CN1CCCC(CCC(=O)N(C)CCc2ccccn2)C1 (centres undefined)	-8.1	-5.0	-1.3	-4.9	0.0	-24.8
Cc1ccc(/C=C/C(=O)c2ccccc2)cc1	1.2	-3.1	1.6	-6.0	-0.2	97.1*
N#Cc1c(/N=C/c2ccc(-c3ccc(C(=O)O)c(Cl)c3)o2)sc2c1CCCC2	/	/	6.8	-5.6	-4.8	98.8*
Cc1csc(/N=C/c2ccc([N+](=O)[O-])cc2)n1	/	-8.9	-5.4	-4.8	10.3	84.8*
CCN(CC)c1nc2c(c(=O)[nH]c(=O)n2C)n1CCOc1ccccc1	-1.3	3.0	-0.1	-1.3	-4.0	-8.5
C/C(=N\Nc1ccc(C(=O)O)cc1)c1ccc2c(c1)Nc1ccccc1S2	-13.3	27.7	10.8	-4.9	-8.1	99.5*
CCCOC1CCCN(C(=O)c2cc(COc3ccc(-n4cncn4)cc3)on2)C1 (centres undefined)	19.0	3.2	3.2	-2.7	0.7	-3.0
CC(=O)NCc1ccc(S(=O)(=O)N/N=C/c2ccc(N(C)C)cc2)cc1	8.4	5.5	1.8	-2.9	0.1	97.6*
O=C(O)c1ccccc1C(=O)Nc1ccc(Nc2ccc([N+](=O)[O-])cc2[N+](=O)[O-])cc1	14.5	-5.1	-1.6	-14.9	3.8	95.9*
COC(=O)[C@]12CCCCC=C1N(Cc1cccc3ccccc13)C(=O)[C@H](CC(=O)N1CCCCC1)C2	/	/	/	-8.9	/	/
CCC(=O)N(CCC(c1ccc(C)cc1)c1ccco1)Cc1ccco1 (centres undefined)	-6.4	1.7	4.9	-3.5	2.1	5.3
Cc1cc(C)cc(N(CCC#N)C(=O)CSc2n[nH]c(N)n2)c1	15.3	/	5.5	-5.3	4.9	/
CCCCCOc1ccc(CSC(=N)N)cc1[N+](=O)[O-]	6.0	-9.8	0.9	-0.7	-5.4	98.7*
O=c1c2ccccc2nc(N/N=C/c2ccc(O)cc2)n1O	17.0	17.1	-0.1	/	-4.0	66.0
Cc1cccc(-c2nc(CSCC(=O)N3CCN(c4ccccn4)CC3)c(C)o2)c1	-7.5	3.5	0.9	-5.9	6.2	/
CCOc1ccc(C(c2c(O)nc(SC)n(C)c2=O)c2c(O)nc(SC)n(C)c2=O)cc1	19.1	-6.0	4.0	-5.7	-3.3	97.7*
COc1cccc(N/C(SCc2cccc([N+](=O)[O-])c2)=C(/C#N)C(N)=O)c1	-24.1	10.5	2.2	-1.6	1.3	98.9*
CN(c1ccc(OCC(=O)N2CCN(c3ccc(F)cc3)CC2)cc1)S(=O)(=O)c1cccs1	-12.9	-2.7	7.7	-4.1	-7.7	4.1
COCc1cc(C)nc(N/N=C/c2ccc(-c3ccc(C(=O)O)c(Cl)c3)o2)c1C#N	-81.6	3.5	2.8	/	/	97.7*
CCCNC(=O)C[C@@H]1C[C@H]2c3cc(NC(=O)c4ccc5c(c4)OCO5)ccc3O[C@H]2[C@@H](CO)O1	/	/	/	-8.2	/	/
CCOc1cccc(-c2cc(C(=O)NN)[nH]n2)c1	-16.5	3.6	3.0	-3.3	8.8	78.6*
N#CC(C#N)=C(N)/C(C#N)=C/c1cc(O)c(O)c(O)c1	/	/	6.2	-4.8	-4.6	96.2*
SMILES	PolyA inh	M18AAP inhibitor	IDE cell inh	CaV13 FRET inh	IDE cell activ	ALR H2O2 inh
CNc1ccc(Br)cc(C(=O)/C=C/c2ccc3c(c2)OCO3)c1=O	-7.5	28.4*	6.8	/	0.9	1.5
CCN1CCc2c(sc(NC(=O)c3ccc(S(=O)(=O)N(C)c4ccccc4)cc3)c2C(=O)NC)C1	26.1	16.0	14.4	/	-35.2	-4.6
Cc1ccc(CN2CCSc3ccc(C(=O)NCc4ccco4)cc32)cc1	-11.0	4.2	2.1	-1.5	7.3	47.5
O=C(c1cccc(N2C(=O)C3C4C=CC(C4)C3C2=O)c1)N1CCN(c2ccccc2)CC1 (centres undefined)	-10.0	-15.2	10.7	2.3	0.6	33.0
O=C(Cn1ccc([N+](=O)[O-])n1)N1CCCCCC1	?	1.6	-2.8	114.9*	5.9	-3.8
Cc1nnc(SCC(=O)c2cc(C)n(-c3ccc4c(c3)OCO4)c2C)s1	1.9	22.0	-0.2	-5.0	2.6	-22.6
C[C@H](NC(=O)c1nc[nH]c1C(=O)N[C@@H](Cc1ccccc1)C(=O)OCc1ccccc1)C(=O)OCc1ccccc1	-13.6	-4.2	6.1	15.1	-0.6	1.5
COc1ccc(N2CCN(C(=O)CSc3ccc(C)cc3)CC2)cc1	-7.9	0.7	2.4	-2.3	-1.3	0.5
O=C(c1ccccc1)c1cccn1CC(=O)N1CCN(C2CCCCC2)CC1	8.9	4.1	3.9	-5.9	4.0	-10.0
CC(=O)Nc1c(O)nc(SCC(=O)Nc2sc3c(c2C#N)CCCCCC3)[nH]c1=O	10.0	12.0	-8.7	-9.5	-3.5	98.0*
CCOC(=O)C1CCN(C(=S)Nc2cccc(C)c2C)CC1	6.1	0.9	-3.0	-17.3	-3.9	-5.5
CCOC(=O)N1CCC(NC(=O)CS(=O)(=O)Cc2nc(-c3ccccc3Cl)oc2C)CC1	-11.6	-5.3	1.8	-2.8	6.8	19.5
CCOC(=O)c1cc(NC(=O)CSCCO)ccc1Cl	13.1	-1.2	8.1	/	7.5	98.9*
CCC(CO)Oc1cc(NCc2ccc(O)cc2)c2ncn(C(C)C)c2c1 (centres undefined)	/	/	1.4	-5.6	2.2	98.6*
O=C(c1ccccc1)c1ccc(C(=O)N2CCN(c3ccc(O)cc3)CC2)cc1	/	/	-4.9	-4.1	2.9	99.4*
N#CCC(=O)Nc1ccc(C(=O)NCCc2c[nH]c3ccccc23)cc1	3.4	1.6	0.9	-2.7	2.2	98.5*
COc1ccc(CNc2ncnc3c2[nH]c2cc(OC)c(OC)cc23)cc1	4.4	1.7	2.5	-2.1	0.6	/
O=C(COc1ccccc1)NNC(=O)COc1ccc([N+](=O)[O-])cc1	10.0	19.7	-6.1	0.4	4.7	-0.4
CNc1nnc(-c2cc3cc(Cl)ccc3oc2=O)s1	7.9	12.8	0.9	/	-2.8	-21.5
Cc1nc2ccccn2c1C(=O)/C=C/c1cccc([N+](=O)[O-])c1	-11.3	-10.3	2.5	-19.4	-2.0	54.3
CC(=O)Nc1ccc(S(=O)(=O)Nc2nc3ccccc3nc2Nc2cccc(O)c2)cc1	2.9	-8.5	-0.8	-7.5	0.1	81.8*
C=CCn1c(O)c(N=NC(=O)OCC)c2ccccc21	-7.3	5.8	0.2	-2.7	-1.4	/
